Measurements reported in PubChem BioAssay AID1159580 (chemical genetic matrix, 2015).
The whole screen tested about 5,500 compounds, of which about 2,000 (36%) were called active. Roughly 18% stayed inconclusive and do not appear here. No stated cut-off is given here; in the data, active means normalized growth mostly below about 0.91 (no sharp cut-off); inconclusive means no clear call, values can overlap the other calls; inactive means mostly above about 0.92. This is one part of the list.

Experiment: chemical genetic growth profiling, strain panel (AID 1159580);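 further: tested at 20 µM; growth read once vehicle control cultures reached saturation at 30 °C; 1 = growth at the plate median or of vehicle wells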
Details: S. cerevisiae deletion strains, growth OD

Measured: normalized growth

FC(F)(F)c1ccc(C2Sc3ccccc3N=C3c4ccccc4CC32)cc1 (stereo unspecified)
inactive: locus YAR019C, strain CDC15, stronger effect = lower value 1.01 | locus YBL105C, strain PKC1, stronger effect = lower value 1.03 | locus YBR135W, strain CKS1, stronger effect = lower value 1.01 | locus YBR136W, strain MEC1, stronger effect = lower value 1 | locus YBR160W, strain CDC28, stronger effect = lower value 1.02 | locus YDL017W, strain CDC7, stronger effect = lower value 1.01 | locus YDL028C, strain MPS1, stronger effect = lower value 0.996 | locus YDL101C, strain DUN1, stronger effect = lower value 1 | locus YDL108W, strain KIN28, stronger effect = lower value 0.994 | locus YDL132W, strain cdc53, stronger effect = lower value 1.02 | locus YDL214C, strain PRR2, stronger effect = lower value 1.02 | locus YDR052C, strain DBF4, stronger effect = lower value 1.01 | locus YDR054C, strain cdc34, stronger effect = lower value 1.02 | locus YDR226W, strain ADK1, stronger effect = lower value 0.996 | locus YDR477W, strain SNF1, stronger effect = lower value 1.03 | locus YER123W, strain YCK3, stronger effect = lower value 0.96 | locus YER133W, strain GLC7, stronger effect = lower value 1 | locus YFL009W, strain cdc4, stronger effect = lower value 1.01 | locus YFL029C, strain CAK1, stronger effect = lower value 1 | locus YFR003C, strain YPI1, stronger effect = lower value 1.02 | locus YFR019W, strain FAB1, stronger effect = lower value 0.985 | locus YFR028C, strain CDC14, stronger effect = lower value 1.01 | locus YGR040W, strain KSS1, stronger effect = lower value 1.02 | locus YGR052W, strain FMP48, stronger effect = lower value 1.04 | locus YGR092W, strain DBF2, stronger effect = lower value 0.979 | locus YHR030C, strain SLT2, stronger effect = lower value 0.97 | locus YHR079C, strain IRE1, stronger effect = lower value 1.01 | locus YHR082C, strain KSP1, stronger effect = lower value 1.01 | locus YHR205W, strain SCH9, stronger effect = lower value 0.953 | locus YIL147C, strain SLN1, stronger effect = lower value 1 | locus YJL095W, strain BCK1, stronger effect = lower value 0.985 | locus YJL128C, strain PBS2, stronger effect = lower value 0.973 | locus YJL157C, strain FAR1, stronger effect = lower value 1.02 | locus YJR016C, strain ILV3, stronger effect = lower value 1.02 | locus YJR066W, strain TOR1 (second series), stronger effect = lower value 0.999 | locus YJR066W, strain TOR1, stronger effect = lower value 0.993 | locus YKL048C, strain ELM1, stronger effect = lower value 0.984 | locus YKL067W, strain YNK1, stronger effect = lower value 1 | locus YKL101W, strain HSL1, stronger effect = lower value 1.04 | locus YKL193C, strain SDS22, stronger effect = lower value 1.01 | locus YKL203C, strain TOR2, stronger effect = lower value 1.1 | locus YLR113W, strain HOG1, stronger effect = lower value 0.87 | locus YLR133W, strain CKI1, stronger effect = lower value 0.987 | locus YLR403W, strain SFP1, stronger effect = lower value 0.991 | locus YML070W, strain DAK1, stronger effect = lower value 0.981 | locus YMR001C, strain CDC5, stronger effect = lower value 1.02 | locus YMR205C, strain PFK2 (second series), stronger effect = lower value 0.995 | locus YMR277W, strain FCP1, stronger effect = lower value 1.02 | locus YNL006W, strain LST8, stronger effect = lower value 1 | locus YNL020C, strain ARK1, stronger effect = lower value 1.01 | locus YNL161W, strain CBK1, stronger effect = lower value 1.03 | locus YNL183C, strain NPR1, stronger effect = lower value 0.969 | locus YNL207W, strain RIO2, stronger effect = lower value 1.02 | locus YNL222W, strain SSU72, stronger effect = lower value 1.01 | locus YNL307C, strain MCK1 (second series), stronger effect = lower value 0.937 | locus YOL078W, strain AVO1, stronger effect = lower value 0.998 | locus YOL136C, strain PFK27, stronger effect = lower value 0.993 | locus YOR061W, strain CKA2, stronger effect = lower value 0.993 | locus YOR119C, strain RIO1, stronger effect = lower value 1.02 | locus YOR231W, strain MKK1, stronger effect = lower value 1 | locus YOR329C, strain SCD5, stronger effect = lower value 1.03 | locus YPL031C, strain PHO85, stronger effect = lower value 1.06 | locus YPL153C, strain RAD53, stronger effect = lower value 1.03 | locus YPL204W, strain HRR25, stronger effect = lower value 1.01 | locus YPL209C, strain IPL1, stronger effect = lower value 1.02 | locus YPL256C, strain CLN2, stronger effect = lower value 0.951 | locus YPR025C, strain CCL1, stronger effect = lower value 1.02 | locus YPR106W, strain ISR1, stronger effect = lower value 0.996 | locus YPR111W, strain DBF20, stronger effect = lower value 0.985 | strain NNK1, stronger effect = lower value 1.01 | strain TSCII, stronger effect = lower value 1.02
